# From PubChem BioAssay
# A selection: hits, their analogues and other compounds. The true share with any hit is near 7.5%.
# VACV Venus inh: qHTS for Stage-Specific Inhibitors of Vaccinia Orthopoxvirus: Venus Reporter Primary qHTS; Potency, µM (titrated, usually from 36.5 µM), for the others: at the top dose activity change, negative = inhibition, most hits filed as inhibitors; 330,000 compounds, 0.46% hits; Vaccinia virus Venus reporter expression, fluorescence; calls by dose curve; tested in A549 cells; also: potency is read from the fitted curve at half-maximal effect; nearly all actives have a fitted effect of over 30% in size
# Vaccinia mCherry: qHTS for Stage-Specific Inhibitors of Vaccinia Orthopoxvirus: mCherry Reporter Primary qHTS | Vaccinia virus mCherry reporter infection, fluorescence | Potency, µM (series often up to 36.5 µM), for inactives: at the highest dose activity change, negative = inhibition, hits mostly inhibitors | 310,000 compounds, 0.63% hits; calls by dose curve; tested in A549 cells; also: potency is read from the fitted curve at half-maximal effect; nearly all actives have a fitted effect of over 35% in size
# HCMV inh: qHTS Assay for inhibitors of the human cytomegalovirus (HCMV) | HFF cells, HCMV-luciferase reporter, 72 h; hits give low values | activity change, negative = inhibition, % at 57.5 µM | 410,000 compounds, 4.5% hits; in the data active = activity change below about -60%; inconclusive = no clear call, values can overlap the other calls; inactive = above about -39%
#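 HFF cells seeded 16 h at 37C, treated with compounds, infected with luciferase-reporter HCMV at MOI 1 PFU/cell; luciferase read at 72 h post infection, normalized to buffer-only and Salinomycin controls.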
# FMDV inh: High Throughput Screening for Foot and Mouth Disease Virus Antivirals | FMDV antiviral cell-based qHTS | Potency, µM (top dose mostly 57.9 µM), for inactives: top-dose activity change, negative = inhibition, actives largely listed as inhibitors | 410,000 compounds, 1.2% hits | AID 1159524, 2015; calls by dose curve; tested in HEK293T cells; also: read-out not given here; potency is read from the fitted curve at half-maximal effect; nearly all actives have a fitted effect of over 45% in size
# Giardia FBPA inh: qHTS Assay for Inhibitors of Fructose-1,6-bisphosphate Aldolase from Giardia Lamblia. A8B2U2. purified Giardia FBPA. Potency, µM (top dose mostly 59.6 µM), inactives show at the top dose activity, negative = inhibition, most hits filed as inhibitors. 290,000 compounds, 0.71% hits; also: potency is read from the fitted curve at half-maximal effect; nearly all actives have a fitted effect of over 55% in size
# Target sequence (A8B2U2 whole entry, looked up): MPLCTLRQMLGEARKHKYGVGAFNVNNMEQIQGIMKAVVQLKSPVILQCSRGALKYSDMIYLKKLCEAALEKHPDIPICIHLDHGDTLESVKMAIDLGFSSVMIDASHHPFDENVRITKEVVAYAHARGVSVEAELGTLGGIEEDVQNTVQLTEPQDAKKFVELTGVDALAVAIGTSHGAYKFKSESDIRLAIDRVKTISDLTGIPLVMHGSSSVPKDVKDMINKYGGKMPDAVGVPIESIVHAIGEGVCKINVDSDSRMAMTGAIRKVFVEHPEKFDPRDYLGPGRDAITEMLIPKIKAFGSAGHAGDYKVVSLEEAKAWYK
#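 40 nM FBPA preincubated 10 min at RT with compound (up to 57.5 uM final), then substrate plus GAPDH/TPI/NAD/arsenate coupling and diaphorase/resazurin added. Fluorescence read after 20 min at RT, 525/598 nm.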
# HCV inhibitor: qHTS Assay for Inhibitors of Hepatitis C Virus (HCV); Huh7.5.1 HCVcc-Cre infection, luciferase reporter, 44 h; Potency, µM (top dose mostly 41.8 µM), without a hit: top-dose activity change, negative = inhibition, usual class: inhibitors; 340,000 compounds, 3.4% hits; also: potency is read from the fitted curve at half-maximal effect
#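 Infectious HCV cell culture screen: compound-treated cells (1,000/well, pre-plated 4 h) are infected with HCVcc-Cre at roughly 0.5 moi and grown 44 h. Infection is quantified by luciferase signal after 15 min substrate incubation at room temperature.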
# Starred values were filed as active, the others as inactive; i = inactive; ? = inconclusive; . = no result shown; + = active, no number; ! = a repeat was not active; [ ] = dose if it differs, or a comment. Unless noted, calls follow the shape of the dose curve; as a rule, active = well fitted curve in the direction sought with a large enough effect; inconclusive = small, poorly fitted or top-dose-only effect, or another doubt; inactive = no such curve, though single readings can be large; an effect the other way counts as inactive or inconclusive. % is scaled to controls: 0 for no effect and ±100 for the full control effect.
SMILES,VACV Venus inh,Vaccinia mCherry,HCMV inh,FMDV inh,Giardia FBPA inh,HCV inhibitor
CCn1nc(C)c(CN2CCCC(C(=O)c3cccc(OC(C)C)c3)C2)c1C (centres undefined),.,.,?,?,0%,8.9µM*
CNC(=O)N(O)C1N(/N=C/c2ccc(N(C)C)cc2)C(=S)SC1(C)C (centres undefined),.,.,-7,61%,?,-12%
COc1ccc(OC)c(CNC(=O)C2CCN(S(=O)(=O)c3ccc4[nH]c(=O)oc4c3)CC2)c1,-8%,5%,13,-8%,.,.
Cn1cnc(S(=O)(=O)N2CCC(C(=O)Nc3ccc(Cl)c(C(F)(F)F)c3)CC2)c1,-21%,-7%,-76*,?,.,.
CCC(C)NCCOCCOc1ccccc1-c1ccccc1 (centres undefined),-21%,-27%,-23,-11%,-26%,13µM*
Oc1ccccc1-c1nc(NCCN2CCOCC2)c2ccccc2n1,.,.,38,?,3%,7.1µM*
CCN(CC)CCN(Cc1cc2cc(C)cc(C)c2[nH]c1=O)C(=S)NCc1ccco1,-25%,-20%,?,-14%,1%,1%
COC(=O)N1C2(C=CC1(C)C(=O)NCc1ccc(N(C)C)cc1)CCCCC2 (centres undefined),.,.,.,.,-10%,.
Cc1ccc2nc3c(cc(C(=O)NC4CCS(=O)(=O)C4)n3Cc3ccccc3)c(=O)n2c1 (centres undefined),.,.,0,-16%,-14%,?
CCOC(=O)c1cccn1C1C(=O)N(Cc2ccc(Cl)nc2)c2ccc(Cl)cc21 (centres undefined),.,.,-27,.,.,.
c1ccc(-c2oc3ncnc(NCCCn4ccnc4)c3c2-c2ccccc2)cc1,-20%,-30%,.,?,17%,11µM*
Cc1ccc(S(=O)(=O)N2CCC(=O)N(CCOC(=O)Nc3cccc(Cl)c3)CC2)cc1,?,-9%,-64*,9%,-6%,?
O=C(Nc1ccc(F)cc1)c1ccc2c(=O)n3c(nc2c1)CCCCC3,-8%,-7%,33,-9%,-8%,?
Cc1cccc(N2CCN(C(=O)CS(=O)(=O)Cc3nc(-c4ccccc4C)oc3C)CC2C)c1 (centres undefined),-3%,-9%,?,?,.,.
N#Cc1cccc(S(=O)(=O)N2CCN(c3nc(-c4cccs4)nc4ccccc34)CC2)c1,-7%,-8%,.,.,.,.
CCN(CC)CCNCC1C(=O)O[C@@H]2C[C@@]3(C)CCC[C@H](C)C3=C[C@H]12 (some centres undefined),10µM*,4.5µM*,?,?,?,?
COc1cccc(CC(=O)Nc2nc(-c3cccnc3)cs2)c1,-24%,i,-62*,-19%,-3%,-8%
CN(C)c1cccc(C(=O)OCC(=O)Nc2ccccc2-c2ccccc2)c1,-8%,-9%,9,?,-4%,?
CCCCCn1nc2ccccc2c1OC,.,.,-15,.,.,.
Cc1ccc2oc(C(=O)NCC(c3ccco3)N3CCCC3)c(C)c2c1 (centres undefined),.,.,-15,-13%,.,32µM*
CCOc1ccc(NC(=O)[C@@H]2CCC(=O)N2C2OC(=O)c3ccccc32)cc1 (some centres undefined),-8%,-5%,19,-14%,-2%,2%
CC(=O)OCCNc1cc(Sc2nc3ccccc3[nH]2)c2nonc2c1[N+](=O)[O-],112µM*,?,27,35µM*,?,?
CCc1nc(-c2ccccc2)c2ccccn12,-6%,i,-10,-1%,4.5µM*,8%
Cc1ccc(C(=O)N2CCN(S(=O)(=O)c3ccc(Br)cc3)CC2)o1,-17%,-20%,-2,-20%,1%,18%
O=C(O)c1ccc(/C=C/C(=O)c2ccc3c(c2)OCCCO3)cc1,?,?,i,10µM*,.,1%
SMILES,VACV Venus inh,Vaccinia mCherry,HCMV inh,FMDV inh,Giardia FBPA inh,HCV inhibitor
CCOC(=O)C1(Cc2ccc(Cl)cc2)CCN(Cc2ccon2)CC1,.,.,-66*,-22%,-10%,1%
Cc1onc(-c2ccccc2Cl)c1-c1nc(-c2ccccn2)no1,-28%,-16%,-27,-16%,10%,-9%
CCOc1ccc(Oc2ccccc2NS(=O)(=O)c2ccc(CCC(=O)O)cc2)cc1,.,.,-64*,?,.,-15%
O=[N+]([O-])c1ccc(N/N=C2\CC3CC=CC23)c([N+](=O)[O-])c1 (centres undefined),2%,-1%,27,?,2%,11µM*
Cc1nnc(SCc2cc(=O)n3cccc(C)c3n2)s1,-4%,-5%,-34,-4%,.,.
Cc1ccc2cc3c(nc2c1)N(c1ccccc1)CC3,-1%,-1%,?,8%,1%,?
COc1ccc2nc(C)cc(SCC(=O)N/N=C/c3ccccc3)c2c1,-15%,-24%,-60*,?,-7%,-2%
O=C(CSc1ccc2ccccc2c1)N1CCN(c2ccc(O)cc2)CC1,.,.,-78*,7%,-12%,-22%
Cc1ccc(S(=O)(=O)N2[C@@H](Cc3ccccc3)CO[C@H]2CC(=O)c2ccccc2)cc1,?,i,-69*,-1%,.,.
CCC(C)(C(=O)NC1CCCC1)N(C(=O)Cc1cccs1)c1c(C)n(C)n(-c2ccccc2)c1=O (centres undefined),-3%,i,-14,-4%,1%,6%
CCCCc1ccc(NC(=O)C(=O)NCCN2CCN(Cc3ccc([N+](=O)[O-])cc3)CC2)cc1,.,.,-60*,?,0%,?
C=CCn1cccc(C(=O)Nc2ccc(SC)cc2)c1=O,.,.,.,-10%,13%,?
COc1ccc(NC(=O)CSc2ncc3c(n2)-c2ccccc2N(C)S3(=O)=O)cc1Cl,-11%,-21%,7,-26%,.,.
CCOC(=O)c1ccc2nc(C)c(CCC(C)=O)c(Cl)c2c1,-27%,-3%,-6,45%,-2%,-12%
CC1=C(C(=O)OC(C)C)C(c2ccncc2)n2ncnc2N1 (centres undefined),-9%,.,9,-15%,-3%,16%
CCc1ccc(/C=C2\SC(=S)N(CCCC(=O)Nc3ccc(C(=O)O)cc3)C2=O)cc1,.,.,-93*,-3%,.,32%
CC(=O)N1CCN(c2ccc(Oc3ccc([N+](=O)[O-])c(C(F)(F)F)c3)cc2)CC1,-27%,-16%,.,?,7%,11µM*
CSc1cccc(NC(=O)C(=O)NCc2ccccc2)c1,2%,-7%,-11,32%,2%,10%
CCCC(=O)NCC(c1cccs1)S(=O)(=O)c1ccc(C)cc1 (centres undefined),.,.,-27,4%,10%,6%
N=c1c(C(=O)NCCN2CCOCC2)cc2c(=O)n3ccccc3nc2n1Cc1ccc(F)cc1,-2%,-17%,-27,-4%,.,?
COc1cccc(NC(=O)Nc2ccncc2)c1,.,.,-34,0%,-2%,-8%
